{"source": "PubChem BioAssay (EPA / NIEHS)", "note": "Active and inactive are the calls of the source. The calls were made as follows: active = hit-call score of the fitted dose curve at least 0.9, where 1 is the maximum; inactive = score below 0.9."}
{"assay": "CEETOX_H295R_MTT_cell_viability: Viability Assessment in the CeeTox HT-H295R MTT Assay (AID 2283718);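 as to AC50: curve fitted both ways so AC50 may mark viability loss or gain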", "procedure": "CEETOX_H295R is a cell-based, multiplexed-readout assay that uses H295R, a human adrenal gland cell line, with measurements taken at 48 hours after chemical dosing in a 96-well plate.CEETOX_H295R_MTT_cell_viability is one of 23 assay component(s) measured or calculated from the CEETOX_H295R assay. It is designed to make measurements of cell number, a form of viability reporter, as detected with […] signals by MTT cytotoxicity assay technology.The assay component endpoint CEETOX_H295R_MTT_cell_viability was analyzed with bidirectional fitting relation to DMSO as the negative control and baseline of activity. Using a type of viability reporter in the MTT cytotoxicity assay, gain or loss-of-signal activity can be used to monitor cellular processes to understand changes in proliferation. To generalize the intended target to other relatable targets, this assay endpoint is annotated to cell cycle, where the subfamily is proliferation.\nCell culture and media preparation procedures were conducted in accordance with OECD Test No. 456 guidelines, with minor modifications. H295R cells (ATCC CRL-2128) were expanded for 5 passages and frozen in batches in liquid nitrogen. Prior to the steroidogenesis assay, H295R cells were thawed and passed at least 4 times. The maximum passage was 10. Cells were maintained in a 1:1 mixture of DMEM/F12 supplemented with 5ml/L ITS+ Premix (BD Bioscience) and 12.5 ml/L Nu-Serum (BD Bioscience). After seeding cells into 96-well plates at 50-60% confluency, cells were allowed to adhere overnight. Prior to chemical testing, culture medium was replaced with 175 uL medium containing 10 uM forskolin to stimulate steroidogenesis for 48 hours. Following prestimulation, forskolin medium was replaced with medium containing test chemical solubilized in DMSO (ensuring a final concentration of 0.1% DMSO). Test chemicals were incubated for 48 hours, then the medium was removed and split into 2 vials containing approximately 75uL each, and stored at -80 C prior to hormone analysis. For steroid quantification, media samples were shipped to OpAns, LLC (Durham, NC) on dry ice, and samples were thawed to room temperature prior to liquid-liquid extraction. Steroid hormones were extracted from media samples using methyl tertbutyl ether (MTBE). An extra derivatization with dansyl chloride was included for estrogen (estrone and estradiol) detection only. Steroid hormones were separated by HPLC, eluted using a reverse phase C18 gradient with electrospray positive ionization, followed by quantification by tandem mass spectrometry (MS/MS). Data were acquired on a MassHunter Workstation Acquisition version B03.01 (Agilent Technologies, Inc.) and processed using MassHunter Quantitative Analysis for QQQ. Accuracy was determined for each hormone analyte from 3 standards to determine upper and lower limits of quantification (ULOQ and LLOQ, respectively) using a 7-point standard curve. Precision and accuracy of the extraction and quantification methods were calculated as the percent relative standard deviation (%RSD) of the spiked standards and percent spiked standard recovered, respectively. The goal was to achieve 100% accuracy (i.e., recover all spiked-in standard at quantification with minimal loss during run time) and good precision (i.e., have %RSD <15% to ensure reproducibility). Test medium was removed following chemical exposure, and cell viability was evaluated in the same wells by MTT. MTT procedures were as follows: after removal of test medium, 500 uL of 0.5 mg/ml of 3-[4,5-dimethylthiazol-2-y]2,5-diphenyltetrazoliumbromide solution was added to the cells. Following a 4-hour incubation at 37 C and 5% CO2 to allow formazan-crystal formation, the MTT solution was removed and blue formazan salt crystals were solubilized using 500uL anhydrous isopropanol with shaking for 20 minutes. Absorbance was read at 570 and 650nm using a Packard Fusion microplate reader. […]"}
{"smiles": "COP(N)(=S)OC", "outcome": "inactive"}
{"smiles": "CCCCOCCOP(=O)(OCCOCCCC)OCCOCCCC", "outcome": "inactive"}
{"smiles": "Oc1ccc(I)cc1", "outcome": "inactive"}
{"smiles": "O=S(=O)(c1ccc(O)cc1)c1ccc(O)cc1", "outcome": "inactive"}
{"smiles": "CCOP(=S)(OCC)SCn1nnc2ccccc2c1=O", "outcome": "inactive"}
{"smiles": "Nc1cc2c3c(c1)C(c1ccccc1)=N[C@@H](NC(=O)c1cccnc1)C(=O)N3CC2", "outcome": "inactive"}
{"smiles": "Nc1ccc([N+](=O)[O-])cc1Cl", "outcome": "inactive"}
{"smiles": "O=S1(=O)OCC2C(CO1)C1(Cl)C(Cl)=C(Cl)C2(Cl)C1(Cl)Cl", "note": "(centres undefined)", "outcome": "inactive"}
{"smiles": "CCCCc1ccc(O)cc1", "outcome": "inactive"}
{"smiles": "CCOc1ccc(C(C)(C)COCc2cccc(Oc3ccccc3)c2)cc1", "outcome": "inactive"}
{"smiles": "O=P(Oc1ccccc1)(Oc1ccccc1)Oc1ccccc1", "outcome": "inactive"}
{"smiles": "c1ccc2c(c1)Nc1ccccc1S2", "outcome": "inactive"}
{"smiles": "CCOC(=O)c1ccccc1C(=O)OCC", "outcome": "inactive"}
{"smiles": "Nc1ccc2ccccc2c1", "AC50": "23.9 µM (active)"}
{"smiles": "CCOP(=S)(NC(C)C)Oc1ccccc1C(=O)OC(C)C", "note": "(centres undefined)", "outcome": "inactive"}
{"smiles": "CCOP(=S)(OCC)SCS(=O)(=O)CC", "outcome": "inactive"}
{"smiles": "CO/N=C(/C(=O)OC)c1ccccc1COc1ccccc1C", "AC50": "5.04 µM (active)"}
{"smiles": "Cc1ccc(N)cc1N", "outcome": "inactive"}
{"smiles": "CC(=O)c1ccc(-c2ccccc2)cc1", "outcome": "inactive"}
{"smiles": "CCOP(=S)(Oc1ccc([N+](=O)[O-])cc1)c1ccccc1", "note": "(centres undefined)", "outcome": "inactive"}
{"smiles": "Nc1ccc(Cl)cc1", "outcome": "inactive"}
{"smiles": "Cc1cccc(N)c1", "outcome": "inactive"}
{"smiles": "CC(C)Nc1ccc(Nc2ccccc2)cc1", "outcome": "inactive"}
{"smiles": "CCC(C)(C)c1ccc(O)cc1", "outcome": "inactive"}
{"smiles": "N#Cc1c(-c2ccc(Cl)cc2)[nH]c(C(F)(F)F)c1Br", "AC50": "0.289 µM (active)"}
{"smiles": "CCNc1nc(Cl)nc(NC(C)(C)C)n1", "outcome": "inactive"}
{"smiles": "ClC(Cl)=C(c1ccc(Cl)cc1)c1ccccc1Cl", "outcome": "inactive"}
{"smiles": "CCOC(=O)c1ccccc1N", "outcome": "inactive"}
{"smiles": "c1ccc(OP(Oc2ccccc2)Oc2ccccc2)cc1", "outcome": "inactive"}
